# Sfp PPTase inh – inhibitors of Bacillus subtilis Sfp phosphopantetheinyl transferase; AID 1490; Potency, µM, for the others: largest response in the series, negative = inhibition, usual class: inhibitors; Biochemical Sfp PPTase activity, qHTS; 3.5% of 310,000 active;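 further: the enzyme is Sfp with the accession as filed and its product quenches rhodamine fluorescence; 0% = enzyme reaction without inhibitor and -100% = no enzyme wells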
#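 Reaction rates are the 30-min fluorescence difference (ex 525, em 598 nm) in wells containing 15 nM Sfp, 5 uM rhodamine-CoA and 12.5 uM BHQ-2-YbbR at pH 7.6 with 10 mM MgCl2.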
# G9a block – inhibitors of human histone lysine methyltransferase G9a. G9a H3K9 monomethylation, AlphaScreen, 2 h. Potency, µM (doses to about 102 µM), inactives show top-dose activity, negative = inhibition, most hits filed as inhibitors. 8.8% of 350,000 active. AID 504332; further: on the % scale 0 is the no-effect control and ±100 the full control effect; nearly all actives have a fitted effect of over 75% in size
#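 AlphaScreen detection with an anti-monomethyl H3K9 antibody quantified product after a 2 h room-temperature reaction containing 500 nM biotinylated H3K9 peptide, 20 µM SAM and 20 nM enzyme, which had been preincubated 15 min with compound.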
# L3MBTL1 block – blocks human L3MBTL1 | Q9Y468 | AlphaScreen L3MBTL1–H3K9me1 peptide binding | Potency, µM (doses to about 57.1 µM), for inactives: at the highest dose activity, negative = inhibition, usual class: inhibitors | 0.66% of 230,000 active | AID 485360; further: on the % scale 0 is the no-effect control and ±100 the full control effect; nearly all actives have a fitted effect of over 60% in size
#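 Displacement of a biotinylated histone H3(1-15) peptide monomethylated at Lys9 (75 nM) from L3MBTL1 (50 nM) was measured by AlphaScreen after a 30 min room-temperature compound incubation; cefsulodin titration served as intraplate control.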
# JMJD2A Tudor – inhibitors of human JMJD2A Tudor domain | 4.4% of 390,000 active | Potency, µM (titrated, usually from 114 µM), for inactives: at the highest dose activity change, negative = inhibition, usual class: inhibitors | AlphaScreen JMJD2A-Tudor / H3K4me3 peptide binding | AID 504339; further: on the % scale 0 is the no-effect control and ±100 the full control effect; nearly all actives have a fitted effect of over 50% in size
# BAZ2B block – BAZ2B (human) inhibition; Q9UIF8; AlphaScreen BAZ2B-H3K14Ac peptide displacement; Potency, µM (doses to about 114 µM), without a hit: top-dose activity change, negative = inhibition, hits mostly inhibitors; 4.4% of 360,000 active; further: on the % scale 0 is the no-effect control and ±100 the full control effect; nearly all actives have a fitted effect of over 60% in size
# Target sequence (Q9UIF8 whole entry, looked up): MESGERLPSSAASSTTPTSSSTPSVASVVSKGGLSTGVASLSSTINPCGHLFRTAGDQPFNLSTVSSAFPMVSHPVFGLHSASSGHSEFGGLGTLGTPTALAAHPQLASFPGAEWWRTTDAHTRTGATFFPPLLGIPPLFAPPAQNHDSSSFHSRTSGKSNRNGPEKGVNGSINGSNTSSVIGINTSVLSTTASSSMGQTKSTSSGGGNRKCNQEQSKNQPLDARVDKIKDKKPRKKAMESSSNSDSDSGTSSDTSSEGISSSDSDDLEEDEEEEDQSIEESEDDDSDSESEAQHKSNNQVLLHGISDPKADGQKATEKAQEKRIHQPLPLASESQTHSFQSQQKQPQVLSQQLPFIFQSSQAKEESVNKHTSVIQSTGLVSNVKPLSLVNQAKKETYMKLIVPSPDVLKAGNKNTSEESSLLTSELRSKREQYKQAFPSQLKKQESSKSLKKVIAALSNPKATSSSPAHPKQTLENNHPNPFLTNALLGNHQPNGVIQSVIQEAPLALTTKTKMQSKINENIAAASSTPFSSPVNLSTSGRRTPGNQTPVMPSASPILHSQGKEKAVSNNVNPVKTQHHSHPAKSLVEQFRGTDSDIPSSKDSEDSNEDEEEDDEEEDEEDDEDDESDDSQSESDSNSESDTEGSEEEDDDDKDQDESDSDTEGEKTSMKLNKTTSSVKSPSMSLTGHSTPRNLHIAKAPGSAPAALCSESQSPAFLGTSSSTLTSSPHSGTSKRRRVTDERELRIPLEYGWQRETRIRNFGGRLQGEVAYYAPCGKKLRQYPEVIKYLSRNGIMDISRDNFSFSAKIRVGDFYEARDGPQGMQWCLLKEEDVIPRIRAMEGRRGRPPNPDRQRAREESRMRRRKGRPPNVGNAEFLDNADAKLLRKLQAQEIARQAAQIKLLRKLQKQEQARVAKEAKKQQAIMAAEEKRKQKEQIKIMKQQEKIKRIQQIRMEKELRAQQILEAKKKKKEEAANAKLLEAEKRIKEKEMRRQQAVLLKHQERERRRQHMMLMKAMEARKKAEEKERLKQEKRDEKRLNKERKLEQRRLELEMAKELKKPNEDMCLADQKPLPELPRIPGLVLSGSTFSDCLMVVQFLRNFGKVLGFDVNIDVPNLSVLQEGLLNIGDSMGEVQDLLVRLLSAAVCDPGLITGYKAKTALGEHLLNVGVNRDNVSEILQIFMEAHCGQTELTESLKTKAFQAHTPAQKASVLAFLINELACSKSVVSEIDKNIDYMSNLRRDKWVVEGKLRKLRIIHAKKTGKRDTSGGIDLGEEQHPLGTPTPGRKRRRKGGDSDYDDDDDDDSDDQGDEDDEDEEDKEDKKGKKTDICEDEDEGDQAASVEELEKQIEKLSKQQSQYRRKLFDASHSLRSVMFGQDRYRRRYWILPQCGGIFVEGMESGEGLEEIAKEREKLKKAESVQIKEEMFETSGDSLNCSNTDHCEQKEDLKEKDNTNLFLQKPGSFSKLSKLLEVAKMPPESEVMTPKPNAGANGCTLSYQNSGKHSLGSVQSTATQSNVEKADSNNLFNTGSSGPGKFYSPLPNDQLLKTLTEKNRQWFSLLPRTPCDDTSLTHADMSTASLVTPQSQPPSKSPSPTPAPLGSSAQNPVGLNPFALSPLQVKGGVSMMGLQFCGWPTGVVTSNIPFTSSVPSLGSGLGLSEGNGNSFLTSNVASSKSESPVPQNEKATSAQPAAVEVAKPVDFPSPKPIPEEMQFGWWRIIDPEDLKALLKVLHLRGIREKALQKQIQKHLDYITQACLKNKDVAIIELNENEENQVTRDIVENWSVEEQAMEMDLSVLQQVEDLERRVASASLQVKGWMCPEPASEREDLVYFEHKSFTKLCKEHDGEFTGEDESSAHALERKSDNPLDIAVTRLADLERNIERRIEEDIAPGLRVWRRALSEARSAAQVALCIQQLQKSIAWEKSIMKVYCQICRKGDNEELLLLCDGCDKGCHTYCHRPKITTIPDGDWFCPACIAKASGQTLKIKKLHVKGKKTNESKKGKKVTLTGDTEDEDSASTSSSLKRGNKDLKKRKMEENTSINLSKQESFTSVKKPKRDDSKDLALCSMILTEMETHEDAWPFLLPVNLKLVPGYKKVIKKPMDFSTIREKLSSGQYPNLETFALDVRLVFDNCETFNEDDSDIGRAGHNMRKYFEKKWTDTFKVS
#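 BAZ2B 50 nM plus b-H3(5-23)K14Ac 50 nM, PBS pH 7.4/0.01% Tween-20, 30 min RT; compound added (max 110 uM), 30 min RT; streptavidin donor/Ni-chelate acceptor beads 10 ug/mL final, 20 min dark; AlphaScreen read.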
# HP1b chromo inh – HP1-beta chromodomain-methylated histone interaction inhibition. P83916. AlphaScreen HP1-beta / biotin-H3K9me3 peptide binding. Potency, µM (titrated, usually from 114 µM), without a hit: top-dose activity change, negative = inhibition, usual class: inhibitors. 0.56% of 390,000 active. AID 540317; further: nearly all actives have a fitted effect of over 70% in size
#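 HP1-beta protein (50 nM final) preincubated 30 min at room temperature with biotinylated H3(1-18)K9me3 peptide (50 nM) in PBS pH 7.4, 0.01% Tween-20, then compound added for 30 min. AlphaScreen streptavidin donor/nickel chelate acceptor beads (10 ug/mL final), 30 min dark, luminescence read.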
# Starred values were filed as active, the others as inactive; ? = inconclusive; · = no result shown; [ ] = remark or other dose. Only some compounds are listed: those with a hit (about 12% of all), similar ones and a draw of the others. The call rests on the fitted dose curve; in most records, active means well fitted curve in the direction sought with a large enough effect; inconclusive means small, poorly fitted or top-dose-only effect, or another doubt; inactive means no such curve, though single readings can be large; an effect the other way counts as inactive or inconclusive. Potency means the concentration at half of the fitted maximal effect.
SMILES,Sfp PPTase inh,G9a block,L3MBTL1 block,JMJD2A Tudor,BAZ2B block,HP1b chromo inh
CC1(C)CC(=O)C(/C=N/c2ccccn2)=C(O)C1,7.4%,?,8.8%,-2.3%,-33.5%,24.3%
CCN(c1ccc(NC(=O)COC(=O)c2cccs2)cc1)C(C)C,-5.5%,11.2µM*,·,44.7µM*,?,?
Cc1cccn2c(=O)c3cc(C(=O)NC4CCCC4)c(=N)n(C4CCCCC4)c3nc12,11.0%,0.9%,·,-16.1%,-6.6%,2.0%
CCCCC#Cc1nc(N)c2ncn([C@@H]3O[C@H](C(=O)NCC)[C@@H](O)[C@H]3O)c2n1,·,35.1%[12.7 µM],·,·,·,·
SC(COCc1ccccc1)CN1CCN(Cc2ccc3c(c2)OCO3)CC1 (stereo unspecified),?,22.4µM*,-24.2%,?,?,5.3%
CCCC(=O)Nc1ccc(N2CCOCC2)cc1,-12.4%,-31.5%[12.7 µM],-15.3%[11.4 µM],-12.2%[11.4 µM],8.1%,26.3%
Cc1ccccc1NC(=O)/C(=C/c1ccco1)c1ccccc1,56.2µM*,31.6µM*,·,-17.3%[57.1 µM],?,7.5%
CCCCN(C)CCn1c(=S)[nH]c2ncccc2c1=O,-23.5%,50.1µM*,·,?,3.5%,-12.2%
CC(=O)c1cccc(NC(=O)c2cc(-c3ccco3)nc3ccccc23)c1,-10.0%,50.1µM*,·,-25.4%,-18.0%,-2.3%
Cc1ccc2c(c1)C(=O)C(=O)N2CCCOc1ccccc1C,-0.3%,-37.8%,6.2%,39.8µM*,-17.4%,?
CCC(C)OC(=O)C1=C(C)NC2=C(C(=O)C(C(=O)OC)C(C)C2)C1c1ccc(N(C)C)cc1 (stereo unspecified),-8.9%,5.01µM*,-6.5%,17.8µM*,?,?
COc1ccccc1-c1nc(SCC(=O)N2CCC(C(N)=O)CC2)n[nH]1,·,-3.0%[12.7 µM],-9.7%,-3.6%,4.9%,29.6%
O=c1c2cc(Br)ccc2[nH]c(=S)n1Cc1ccccc1,17.9%,24.6%,·,-5.6%,11.4%,48.4%
O=C(Nc1nnc(SCCN2CCOCC2)s1)C1CC(=O)N(c2ccccc2)C1 (stereo unspecified),6.6%,44.7µM*,·,-16.9%,-0.8%,36.2%
CC/C=C\C/C=C\C/C=C\C/C=C\C=C\C(O)CCCC(=O)O (stereo unspecified),7.5%,·,·,·,·,·
Cc1ccc2nc(SCC(=O)Nc3cc([N+](=O)[O-])ccc3F)[nH]c2c1,-13.3%,25.1µM*,-3.1%,-15.2%,?,24.0%
Cc1ccc2cc3c(nc2c1)N(Cc1ccco1)CC3,-28.5%,-25.5%[12.7 µM],-6.5%,-6.7%,-5.3%,15.6%
CNc1nc(NN)nc(Nc2ccccc2)n1,10.0%,-8.3%[0.501 µM],-1.8%[2.29 µM],25.1µM*,28.2µM*,41.1%
COc1cc(C(=O)NCC2CCCO2)cc(Br)c1OCc1ccccc1 (stereo unspecified),·,31.0%[12.7 µM],3.0%,-10.1%,5.1%,35.2%
Cc1cc(C(=O)N/N=C/c2cc(Cl)cc([N+](=O)[O-])c2O)c2ccccc2n1,1.3%,?,?,56.2µM*,39.8µM*,?
COc1ccccc1-c1nnc2n1N=C(C)CS2,6.8%,20µM*,1.1%,56.2µM*,-3.4%,33.8%
O=C(CSc1cccc[n+]1[O-])N1CCc2ccccc21,10.5%,56.2µM*,12.2%,-2.0%,0.4%,32.2%
COCCNCC(=O)Nc1ccc(OC(F)(F)F)cc1,-16.2%,22.4µM*,15.0%,0.794µM*,50.1µM*,?
CCN(CC)C1=N/C(=C\c2ccco2)C(=O)N1c1ccccc1,?,28.2µM*,-13.4%,-21.2%,?,0.7%
O=C(Nn1cc(C(=O)Nc2ccc(F)cc2F)c2ccccc2c1=O)c1cnccn1,-5.1%,0.794µM*,·,35.5µM*,28.2µM*,12.6%
SMILES,Sfp PPTase inh,G9a block,L3MBTL1 block,JMJD2A Tudor,BAZ2B block,HP1b chromo inh
Cc1nn(-c2ccccc2)c(C)c1NC(=O)COC(=O)Cc1ccccc1F,·,-47.1%[0.501 µM],7.6%,2.1%,1.2%,23.5%
Cc1cc(NC(=O)C2CCCN(S(=O)(=O)c3cccc4nonc34)C2)ccc1Br (stereo unspecified),·,8.2%[59 µM],·,-1.7%,1.4%,28.2%
CC1CC2=C(NC(=S)NC2c2ccc(F)cc2)/C(=C/c2ccc(F)cc2)C1 (stereo unspecified),-24.5%,25.1µM*,-14.9%,-33.1%,?,-11.7%
CCCCN(C)c1nc(-c2ccco2)c2c(c1C#N)CC(C)(C)OC2,35.5µM*,44.7µM*,11.5%,89.1µM*,32.0%,32.4%
O=C(Nc1ccc(C2=NCCN2)cc1)c1ccc(Cl)c(C(=O)Nc2ccc(C3=NCCN3)cc2)c1,2.8%,17.8µM*,-20.6%,·,-23.3%,·
COc1ccc2cc(C(c3nnnn3C3CCCC3)N3CCc4ccccc4C3)c(=O)[nH]c2c1 (stereo unspecified),22.4µM*,10µM*,-2.6%,-25.2%,·,13.4%
O=C(O)C1C2C=CC(O2)C1C(=O)Nc1ccc(S(=O)(=O)Nc2ccccc2)cc1 (stereo unspecified),-91.0%,?,-16.5%,79.4µM*,-4.5%,?
COc1ccc(Cc2nnc(NC(=O)C3CCCO3)s2)cc1 (stereo unspecified),-8.9%,?,1.3%,-5.4%,-36.7%,26.7%
COC(=O)Nc1sc2c(c1C(=O)NC1CC1)CCCCCC2,31.6µM*,?,·,-15.1%,-22.7%,-7.8%
O=C(Cc1ccc(S(=O)(=O)N2CCOCC2)s1)Nc1ccc(S(=O)(=O)N2CCCCC2)cc1,·,44.7µM*,17.7%,-22.6%,5.5%,-3.4%
CCOC(=O)c1c(NC(=O)c2cc(-c3ccc(Br)cc3)on2)sc(C(C)=O)c1C,·,-36.3%[59 µM],·,-17.1%,-28.3%,10.7%
Cc1ccc(S(=O)(=O)NC(=O)Nc2ccc(N(C)C)cc2)cc1,?,?,·,22.4µM*,14.1µM*,17.8µM*
COCCCn1c(=S)[nH]c2sc3c(c2c1=O)CCCS3,35.5µM*,4.47µM*,28.9%,-17.6%,?,27.2%
